# About 83,000 compounds went through this panel and 20% of them were active in at least one assay; those are over-represented in the sample as a whole.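 48-hour exposure, single concentration, 96-well plates; percent growth endpoint where 0 means no net growth. Active: below 10.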 A number with no mark means an inactive call. The source made the active and inactive calls.
# How the values were obtained:
# Experiment in all cases: NCI-60 one-dose screen, 48 h (100 = growth as untreated, 0 = no growth, -100 = all killed)
# Conditions in all cases: 10 µM unless noted
# SK-MEL-2 melanoma = tested on: SK-MEL-2 melanoma
# EKVX NSCLC = tested on: EKVX NSCLC
# SN12C renal = tested on: SN12C renal
# UO-31 renal = tested on: UO-31 renal
# TK-10 renal = tested on: TK-10 renal
# ACHN renal = tested on: ACHN renal
# CAKI-1 renal = tested on: CAKI-1 renal
# A498 renal = tested on: A498 renal
# CCRF-CEM leukemia = tested on: CCRF-CEM leukemia
# MOLT-4 leukemia = tested on: MOLT-4 leukemia
SMILES,growth (SK-MEL-2 melanoma),growth (EKVX NSCLC),growth (SN12C renal),growth (UO-31 renal),growth (TK-10 renal),growth (ACHN renal),growth (CAKI-1 renal),growth (A498 renal),growth (CCRF-CEM leukemia),growth (MOLT-4 leukemia)
CC[n+]1ccc2c(c1)C(=O)c1nccc3c1c-2nc1ccccc13,-34% (active),11.2%,-75% (active),15.1%,18.7%,6.37% (active),24.7%,-9.88% (active),0.574% (active),-30% (active)
O=c1cc(-c2ccccc2)[nH]c2ccccc12,55.8%,50.5%,91.6%,46.6%,11.4%,48.8%,47.4%,47.6%,15.2%,32%
CN1CCN(Cc2ccc(NC(=O)c3[nH]ncc3Nc3ncnc4sccc34)cc2)CC1,7.08% (active),16.1%,4.54% (active),14.8%,16.3%,1.08% (active),6.37% (active),-35.5% (active),8.16% (active),–
O=C(CO[N+](=O)[O-])Nc1ccc(C(=O)/C=C/c2ccc(Cl)cc2)cc1,81.7%,67.9%,46.8%,32%,45.7%,62.3%,74.9%,103%,20.1%,–
CC1=N/C(=C\c2cccc(Br)c2)C(=O)O1,109%,99.5%,98.2%,90.1%,101%,109%,100%,119%,107%,–
c1ccc(Sc2ncnc3ccccc23)cc1,44.3%,84.2%,69%,52.7%,96.5%,90.9%,65.5%,82%,48.5%,38%
CN(CC(=O)N(Cc1ccc(C2CCCCC2)cc1)c1ccc(C(=O)NO)cc1)S(=O)(=O)c1c(F)c(F)c(F)c(F)c1F,81.2%,106%,86.1%,69.1%,87.4%,79.6%,87.4%,95.7%,41.9%,39.2%
O=C1c2cc3c(cc2-c2c1c1cc(Cl)c(Cl)cc1c(=O)n2CCCn1ccnc1)OCO3,22.7%,35.7%,-4.67% (active),1.1% (active),34.3%,-6.04% (active),11.9%,-29.9% (active),2.94% (active),-24.9% (active)
O=C(CN1CCN(c2cc3c(cc2F)c(=O)c(C(=O)O)cn3C2CC2)CC1)Nc1nc(-c2ccccc2)cs1,94.6%,91.4%,71.2%,81.7%,82.9%,89.5%,93.8%,65.2%,79.1%,89%
COc1cnc2c(c1)C(=O)c1c-2n(CCCN2CCN(C)CC2)c(=O)c2cc([N+](=O)[O-])ccc12,-14.2% (active),-43.8% (active),-57.7% (active),-86.6% (active),-89.7% (active),-94.5% (active),-91.4% (active),-95.9% (active),-27.3% (active),-23.2% (active)
CC1(C)CC(=O)C(c2c(-c3ccccc3)[nH]c3[nH]c(=S)[nH]c(=O)c23)=C(O)C1,94.7%,89.8%,99%,90.9%,107%,97.3%,125%,100%,92%,–
CNC(=O)c1cc(Oc2ccc3nc(NC(=O)Nc4ccc(N5CCC(N(C)C)CC5)cc4)sc3c2)ccn1,117%,115%,92.3%,87.7%,115%,74.1%,90.1%,81.6%,66.5%,61.4%
C[C@@H]1CC[C@@H]2[C@@H]1[C@H](OC(=O)/C=C/c1ccccc1)[C@]1(c3ccccc3)C[C@@H](OC(=O)CO)[C@@]2(C)O1,97.7%,88.4%,21.8%,-68.1% (active),98.6%,4.8% (active),15.4%,-22.3% (active),93%,92.1%
COc1cc2c(c(OC)c1OC)-c1ccc(N=NC(N)=S)c(=O)cc1[C@@H](NC(C)=O)CC2,-10.1% (active),52.4%,37%,60.9%,19%,65.8%,64.4%,-10.9% (active),15%,20%
Brc1cccc(-c2nc(-c3ccc4c(c3)OCCO4)co2)c1,37.6% [25 µM],51.5% [25 µM],54% [25 µM],70% [25 µM],84.7% [25 µM],85.4% [25 µM],52.3% [25 µM],23.5% [25 µM],51.6% [25 µM],45.4% [25 µM]
COc1ccc2[nH]c(=O)c(/C=C/C(=O)c3ccc(Nc4nccc(-c5ccc6ccccc6c5)n4)cc3)cc2c1,102%,107%,94.5%,93.2%,103%,103%,98%,89.7%,86.4%,101%
Clc1nc(Cl)c2c3c(sc2n1)CCCC3,20%,89.8%,27.5%,65.6%,91%,45.1%,64.2%,127%,10.7%,-27.8% (active)
CN(C)c1ccc(C2Nc3ccccc3-n3cccc32)cc1 (stereo unspecified),118%,87.8%,89.5%,64.2%,55.7%,86.6%,83.3%,113%,109%,104%
O=c1[nH]c(-c2ccccn2)nc2sc3c(c12)CCCCC3,74.4%,32.8%,51.2%,32.6%,49.5%,36.2%,38.5%,59.4%,26.7%,32.1%
C=C1CCC2C3(C)COC(c4ccc(SC)cc4)OC3CCC2(C)C1C/C=C1/C(=O)OCC1O (stereo unspecified),64.8%,56.1%,65.6%,60.7%,101%,74.2%,75.3%,96.7%,2.76% (active),5.06% (active)
NS(=O)(=O)N(c1cc(C(F)(F)F)cc(C(F)(F)F)c1)C1CCN(Cc2ccc(F)cc2)CC1,74.2%,72.2%,42.2%,35.6%,81.4%,75.2%,62.5%,76.3%,64%,39%
COC1/C=C\OC2(C)Oc3c(C)c(O)c4c(O)c(c(CN(C)CCO)c(O)c4c3C2=O)NC(=O)/C(C)=C\C=C/C(C)C(O)C(C)C(O)C(C)C(OC(C)=O)C1C (stereo unspecified),105%,95.1%,105%,80.3%,114%,103%,68.5%,115%,98.3%,112%
COCCOc1ccc(-c2nc3ccc(-c4nc5ccc(N6CCN(C)CC6)cc5[nH]4)cc3[nH]2)cc1,-76.2% (active),67.9%,18.8%,79.2%,66.4%,80.8%,68.6%,-37.8% (active),-2.49% (active),0.928% (active)
CNc1cc2nc3cc(NC)c(C)cc3cc2cc1C,48.5%,-0.852% (active),14.2%,34.5%,24.5%,20.6%,7.63% (active),16.5%,40.9%,1.13% (active)
COc1ccc(-c2cc(-c3cccnc3)nc3sc4c(=O)n(-c5ccc(C)cc5)cnc4c23)cc1OC,108%,86.4%,92.2%,82%,111%,88.1%,76.3%,91%,105%,97.4%
O=C(O)c1ccc2c(c1Sc1ccccc1)C(=O)c1ccccc1C2=O,90.5%,36.1%,96.6%,77%,86.5%,95.3%,84.4%,114%,91.9%,113%
O=C1c2c[n+](Cc3ccccc3)ccc2-c2nc3ccccc3c3ccnc1c23,-53.6% (active),-1.66% (active),-74.2% (active),-21.8% (active),-20.2% (active),-13% (active),13.8%,-56.1% (active),-13.1% (active),-17.2% (active)

# Source: PubChem BioAssay (NCI)
